In PubChem BioAssay (NCI):
The panel holds about 79,000 compounds, 15% with a hit somewhere; the sample as a whole holds those more often. Values without a mark were called inactive. Active and inactive are the calls of the source. No stated cut-off is given here; in the data, active means growth inhibition above about 70%; inactive means the rest.

Assay: NCI Yeast Anticancer Drug Screen. Data for the bub3 strain (AID 167)
Settings: S. cerevisiae bub3 mutant strain, at 50.0 µM, hits give high values
Procedure, shortened: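 Yeast carrying a defined mutation is treated with each compound, and growth is compared with that of vehicle-exposed cells to give inhibition.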
For `O=C(Nc1ccc(NC(=O)Nc2cc(C(F)(F)F)ccc2Oc2ccc(Cl)c(Cl)c2)cc1)Nc1cc(C(F)(F)F)ccc1Oc1ccc(Cl)c(Cl)c1`, the growth inhibition was -35.1%.
Compound `Cn1ncc2c(=O)[nH]c(-c3ccccc3)nc21` has a growth inhibition of -3.05%.
Compound `Cn1c(=O)c2c(ncn2CC(=O)O)n(C)c1=O` has a growth inhibition of -13.8%.
Work on `CC(C)=NNC(=O)c1ccccc1O` yielded a growth inhibition of 1.65%.
For `Cc1ccc2ccc(=O)oc2c1`, the growth inhibition was 13.8%.
`CCCCCCCCCCCCCCCCCC(N)=O` gave a growth inhibition of -2.5%.
`Cn1c2c(cc(-c3ccccc3)c1=O)COc1ccccc1-2` gave a growth inhibition of 23.7%.
For `C=C(C)C(=O)OC1C/C(CO)=C\C(O)C/C(C)=C/C2OC(=O)C(=C)C21` (stereo not drawn), the growth inhibition was 41.5%.

Assay: NCI Yeast Anticancer Drug Screen. Data for the mlh1 rad18 strain (AID 175)
Settings: S. cerevisiae mlh1 rad18 strain growth inhibition; at 50.0 µM; hits give high values
Procedure, shortened: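 Compound-treated yeast growth, normalised to vehicle controls. Strain bears defined DNA repair mutations.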
`COc1cc(NCCCCCNC(C)C)c2ncccc2c1OC` gave a growth inhibition of -3.1%.
`CCOC(=O)Cn1c(=O)n(C)c(=O)c2c1ncn2Cc1ccccc1` showed a growth inhibition of -14.4%.
Work on `CSC(SC)=C1Sc2cccc(Cl)c2S1` yielded a growth inhibition of -13.8%.
`CCOC(=O)C1(C)Sc2ccccc2N=C1c1ccccc1` (stereo not drawn) showed a growth inhibition of 17.6%.
Compound `CCOc1ccc(/C=C2\N=C(c3cccc(Cl)c3)OC2=O)cc1` has a growth inhibition of 13.7%.
In the case of `CC(O)C(N=Cc1nc(-c2ccccc2)oc1O)C(=O)O` (stereo not drawn), the growth inhibition is reported as 7.05%.
Work on `c1cc(OCC2CO2)ccc1OCC1CO1` (stereo not drawn) yielded a growth inhibition of 49.4%.
In the case of `CN(C)CC1(Cc2ccccc2)CCC(Cc2ccccc2)C1=O` (stereo not drawn), the growth inhibition is reported as 86.3% (active).
With `COc1cc(NCCCCCCNCC(C)C)c2nccc(C)c2c1` the growth inhibition was 21.6%.
Work on `CCOC(=O)C1=NN(c2ccccc2)C(=O)/C1=C\N1CC(=O)NC1=S` yielded a growth inhibition of -32.1%.
Work on `CC1NC(=O)C2Cc3ccc(O)c(c3)Oc3cccc(c3)C(O)C(C(=O)N2C)N(C)C(=O)C(C)NC(=O)C(Cc2ccc(O)c(O)c2)N(C)C(=O)C(C)NC1=O` (stereo not drawn) yielded a growth inhibition of 6.55%.
Compound `O=C(Nc1ccc(Cl)cc1)c1ccc(C(=O)Nc2ccc(Cl)cc2)cc1` has a growth inhibition of -24.9%.
Compound `O=C(CCc1cc(-c2ccc(F)cc2)n[nH]1)N(Cc1ccccc1)Cc1ccccc1` has a growth inhibition of -9%.
With `c1ccc(C(=C2CCCCCCCCCCCCC2)c2ccccc2)cc1` the growth inhibition was -24%.
In the case of `C/C(O)=C(\C=NC(=S)c1ccncc1)C(=O)Nc1ccccc1C`, the growth inhibition is reported as -26.9%.
`c1ccc(Cc2nnc(Cc3ccccc3)nn2)cc1` showed a growth inhibition of 7%.
In the case of `C=C(COC(C)=O)CC(/C=C(\C)CCC=C(C)C)OC(C)=O` (stereo not drawn), the growth inhibition is reported as 11%.
With `Nc1nc2c(ncn2C2OCC(O)C(O)C2O)c(=O)[nH]1` (stereo not drawn) the growth inhibition was -2.3%.
With `COc1cccc(NC(=O)CC(=O)Nc2cccc(OC)c2)c1` the growth inhibition was -18.7%.
Compound `c1ccc(N=C2N=c3ccccc3=C2c2c(Nc3ccccc3)[nH]c3ccccc23)cc1` has a growth inhibition of 17.6%.
In the case of `Cc1ncc2c(=O)c3c(oc2n1)c1ccccc1n3Cc1ccccc1`, the growth inhibition is reported as -4.1%.
With `O=C1NC2CCC(NC(=O)N1c1ccccc1)C1=C2C1` the growth inhibition was -32.1%.
`CC(NCc1cc(O)c(CNC(C)c2ccccc2)cc1O)c1ccccc1` (stereo not drawn) showed a growth inhibition of 1.95%.
Compound `Cc1cc(Cl)ccc1OCCCC(=O)NC(Cc1c[nH]c2ccccc12)C(=O)O` (stereo not drawn) has a growth inhibition of 9.35%.
With `OCCOCCNc1ncnc2cc(Cl)ccc12` the growth inhibition was 4.2%.
Compound `COc1cc(C(=O)C(C)Br)cc(OC)c1OC` (stereo not drawn) has a growth inhibition of 62.4%.
For `C[C@H](CCC(=O)O)[C@H]1CC[C@H]2[C@@H]3[C@@H](O)C[C@@H]4C[C@H](O)CC[C@]4(C)[C@H]3C[C@H](O)[C@]12C`, the growth inhibition was 7.8%.
For `CC(=O)Nc1cc(F)c(N)c(F)c1`, the growth inhibition was -3.8%.
In the case of `CS(=O)(=O)C(CCC(=O)c1cccs1)C(=O)c1ccccc1` (stereo not drawn), the growth inhibition is reported as 14.4%.
`O=C1C2C3C=CC(C2C(=O)N1CCl)C1C2C(=O)N(CCl)C(=O)C2C31` (stereo not drawn) gave a growth inhibition of 18.7%.
With `COc1cc(C2C3=C(COC3=O)Oc3cc4c(cc32)OCO4)cc(OC)c1OC(C)=O` (stereo not drawn) the growth inhibition was -2.5%.
For `CC(C)CCCC(C)C1CCC2(C)C3CCC(C(C)O)C(C)(CCCO)C3CCC12C` (stereo not drawn), the growth inhibition was 55.9%.
Compound `O=C(Nc1ccc(NC(=O)Nc2cc(C(F)(F)F)ccc2Oc2ccc(Cl)c(Cl)c2)cc1)Nc1cc(C(F)(F)F)ccc1Oc1ccc(Cl)c(Cl)c1` has a growth inhibition of -19.7%.
In the case of `Cn1ncc2c(=O)[nH]c(-c3ccccc3)nc21`, the growth inhibition is reported as -6.3%.
`Cn1c(=O)c2c(ncn2CC(=O)O)n(C)c1=O` showed a growth inhibition of 19.9%.
Compound `CC(C)=NNC(=O)c1ccccc1O` has a growth inhibition of -10.2%.
In the case of `Cc1ccc2ccc(=O)oc2c1`, the growth inhibition is reported as 6.85%.
`CCCCCCCCCCCCCCCCCC(N)=O` gave a growth inhibition of 25.4%.
Work on `Cn1c2c(cc(-c3ccccc3)c1=O)COc1ccccc1-2` yielded a growth inhibition of 24.1%.
`C=C(C)C(=O)OC1C/C(CO)=C\C(O)C/C(C)=C/C2OC(=O)C(=C)C21` (stereo not drawn) showed a growth inhibition of -46.7%.
